Data: PubChem BioAssay AID1159580 (chemical genetic matrix, 2015)
Where “and” joins values, the source holds several entries; their conditions need not be identical. Identical values can stand only once. In all, about 5,500 compounds went through this assay and about 2,000 (36%) were called active. Not shown: some 18% with an inconclusive outcome. Rule as the data show it: active = normalized growth mostly below about 0.91 (no sharp cut-off); inconclusive = no clear call, values can overlap the other calls; inactive = mostly above about 0.92. The list shows a part of the results.

Test: chemical genetic growth profiling, strain panel (AID 1159580);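 also: tested at 20 µM; growth read once vehicle control cultures reached saturation at 30 °C; 1 = growth at the plate median or of vehicle wells; lower values mean less growth of the strain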
Settings: S. cerevisiae deletion strains, growth OD

Measured: normalized growth

O=c1c(O)c(-c2ccccc2)oc2ccc3occc3c12
0.72 (active) and 0.968 (inactive): locus YHR030C, strain SLT2, stronger effect = lower value
0.437 (active) and 0.978 (inactive): locus YJL095W, strain BCK1, stronger effect = lower value
active: locus YAL026C, strain drs2, stronger effect = lower value 0.808 | locus YAL030W, strain snc1, stronger effect = lower value 0.902 | locus YBL061C, strain skt5, stronger effect = lower value 0.811 | locus YBR009C, strain hhf1, stronger effect = lower value 0.627 | locus YBR023C, strain chs3, stronger effect = lower value 0.71 | locus YBR231C, strain swc5, stronger effect = lower value 0.799 | locus YBR279W, strain paf1, stronger effect = lower value 0.796 | locus YCL011C, strain gbp2, stronger effect = lower value 0.814 | locus YCL016C, strain dcc1, stronger effect = lower value 0.766 | locus YCL029C, strain bik1, stronger effect = lower value 0.749 | locus YCL061C, strain MRC1, stronger effect = lower value 0.801 | locus YCL069W, strain vba3, stronger effect = lower value 0.662 | locus YDL035C, strain GPR1, stronger effect = lower value 0.849 | locus YDL040C, strain nat1, stronger effect = lower value 0.93 | locus YDL074C, strain BRE1, stronger effect = lower value 0.671 | locus YDL101C, strain DUN1, stronger effect = lower value 0.858 | locus YDL192W, strain arf1, stronger effect = lower value 0.731 | locus YDR101C, strain arx1, stronger effect = lower value 0.765 | locus YDR137W, strain rgp1, stronger effect = lower value 0.798 | locus YDR159W, strain sac3, stronger effect = lower value 0.742 | locus YDR162C, strain NBP2, stronger effect = lower value 0.782 | locus YDR195W, strain ref2 1.23 [resistant] | locus YDR297W, strain sur2, stronger effect = lower value 0.849 | locus YDR318W, strain mcm21, stronger effect = lower value 0.799 | locus YDR335W, strain msn5, stronger effect = lower value 0.773 | locus YDR388W, stronger effect = lower value 0.847 | locus YDR392W, strain spt3, stronger effect = lower value 0.172 | locus YDR502C, strain sam2, stronger effect = lower value 0.783 | locus YEL003W, strain gim4, stronger effect = lower value 0.814 | locus YEL037C, strain rad23, stronger effect = lower value 0.86 | locus YEL061C, strain CIN8 (second series), stronger effect = lower value 0.71 | locus YER015W, strain faa2, stronger effect = lower value 0.829 | locus YER016W, strain bim1, stronger effect = lower value 0.92 | locus YER110C, stronger effect = lower value 0.767 | locus YER111C, strain swi4, stronger effect = lower value 0.793 | locus YER155C, strain BEM2 (second series), stronger effect = lower value 0.25 | locus YER155C, strain BEM2, stronger effect = lower value 0.807 | locus YER167W, strain BCK2, stronger effect = lower value 0.9 | locus YGL078C, strain dbp3, stronger effect = lower value 0.884 | locus YGL086W, strain mad1, stronger effect = lower value 0.764 | locus YGL173C, strain kem1, stronger effect = lower value 0.833 | locus YGL227W, strain vid30, stronger effect = lower value 0.888 | locus YGL240W, strain doc1, stronger effect = lower value 0.566 | locus YGL248W, strain PDE1, stronger effect = lower value 0.801 | locus YGL253W, strain hxk2, stronger effect = lower value 0.501 | locus YGR135W, strain pre9, stronger effect = lower value 0.713 | locus YGR229C, strain SMI1, stronger effect = lower value 0.416 | locus YGR252W, strain gcn5, stronger effect = lower value 0.593 | locus YHR079C, strain IRE1 (second series), stronger effect = lower value 0.873 | locus YHR094C, strain hxt1, stronger effect = lower value 0.904 | locus YHR142W, strain chs7, stronger effect = lower value 0.367 | locus YHR200W, strain rpn10, stronger effect = lower value 0.798 | locus YIL066C, strain RNR3, stronger effect = lower value 0.833 | locus YIL125W, strain kgd1, stronger effect = lower value 0.886 | locus YIR030C, strain dcg1, stronger effect = lower value 0.794 | locus YJL092W, strain hpr5, stronger effect = lower value 0.879 | locus YJL095W, strain BCK1 (second series), stronger effect = lower value 0.562 | locus YJL129C, strain trk1, stronger effect = lower value 0.852 | locus YJL164C, strain tpk1, stronger effect = lower value 0.781 | locus YJL166W, strain qcr8, stronger effect = lower value 0.74 | locus YJL168C, strain set2, stronger effect = lower value 0.925 | locus YJL187C, strain SWE1 (second series), stronger effect = lower value 0.847 | locus YJR043C, strain POL32, stronger effect = lower value 0.64
inactive: locus YAL013W, strain DEP1, stronger effect = lower value 0.925 | locus YAL021C, strain ccr4, stronger effect = lower value 0.987 | locus YBR021W, strain FUR4, stronger effect = lower value 0.889 | locus YBR171W, strain sec66, stronger effect = lower value 0.962 | locus YBR229C, strain ROT2, stronger effect = lower value 0.955 | locus YCR088W, strain abp1, stronger effect = lower value 0.93 | locus YDL005C, strain med2, stronger effect = lower value 0.951 | locus YDL185W, strain tfp1, stronger effect = lower value 0.938 | locus YDR001C, strain nth1, stronger effect = lower value 0.956 | locus YDR069C, strain doa4, stronger effect = lower value 0.941 | locus YDR150W, strain NUM1, stronger effect = lower value 0.954 | locus YDR334W, strain swr1, stronger effect = lower value 0.913 | locus YEL061C, strain CIN8, stronger effect = lower value 0.93 | locus YFR010W, strain ubp6, stronger effect = lower value 0.926 | locus YGL167C, strain pmr1, stronger effect = lower value 0.919 | locus YHR013C, strain ard1, stronger effect = lower value 0.921 | locus YHR027C, strain rpn1, stronger effect = lower value 0.937 | locus YHR079C, strain IRE1, stronger effect = lower value 0.956 | locus YIL073C, strain SPO22, stronger effect = lower value 0.733 | locus YJL115W, strain asf1, stronger effect = lower value 0.943 | locus YJL134W, strain LCB3, stronger effect = lower value 0.956 | locus YJL154C, strain vps35, stronger effect = lower value 0.939 | locus YJR066W, strain TOR1, stronger effect = lower value 0.883
